# Laboratory results taken from PubChem BioAssay AID602244 (Sanford-Burnham Center for Chemical Genomics, 2012).
# The campaign covered roughly 360,000 compounds. About 1,300 (0.36%) were called active. The sample as a whole holds a higher share of actives than the screen did. A number with no mark means an inactive call. Rule as the data show it: active = inhibition above about 34% (passing the limit was not always enough); inactive = the rest.
# Biological target: C-X-C chemokine receptor type 6 (Homo sapiens) (UniProt O00574)
# Sequence (O00574 whole entry, looked up): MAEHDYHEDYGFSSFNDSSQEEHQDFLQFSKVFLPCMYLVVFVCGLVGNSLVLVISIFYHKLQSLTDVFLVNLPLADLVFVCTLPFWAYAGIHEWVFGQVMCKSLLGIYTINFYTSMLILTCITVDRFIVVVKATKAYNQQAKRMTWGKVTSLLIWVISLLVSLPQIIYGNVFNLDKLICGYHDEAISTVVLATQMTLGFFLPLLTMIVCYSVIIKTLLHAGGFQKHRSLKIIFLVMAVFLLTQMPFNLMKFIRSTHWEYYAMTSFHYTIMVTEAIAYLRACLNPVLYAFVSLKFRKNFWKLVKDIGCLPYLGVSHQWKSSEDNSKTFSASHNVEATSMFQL
# Assay: CXCR6 receptor inhibitors, primary screen, cell-based, beta-arrestin, luminescence, CHO-K1 PathHunter, 1536-well (AID 602244);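 also: antagonist mode with CXCL16 agonist at 10 nM final; 0% = 10 nM CXCL16 with DMSO and 100% = unstimulated wells without agonist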
# Conditions: at 20 µM, active compounds read high
row,SMILES,inhibition
1,O=C(c1ccncc1)N1CCN(S(=O)(=O)c2cc(C(F)(F)F)cc(C(F)(F)F)c2)CC1,-2.1%
2,Cc1ccc(S(=O)(=O)N2CCOCC2)cc1NC(=O)c1ccncc1,-5.9%
3,CC1CN(c2cc(=O)n(-c3cccc(Br)c3)c(=O)[nH]2)CC(C)O1 (stereo not drawn),-4.7%
4,CC1CCC(NS(=O)(=O)c2ccc3c(c2)CC(=O)N3)CC1 (stereo not drawn),-9.8%
5,COC(=O)C1=C(C(=O)OC)[C@@H]2N(C)c3ccccc3[C@@]23C[C@@H](C(=O)OC)N(C(C)=O)C3=N1,0.7%
6,OCCC1CN(Cc2cccc(OC3CCCC3)c2)CCN1Cc1ccsc1 (stereo not drawn),4.2%
7,Cc1ccc([C@H]2N[C@]3(CCCN(Cc4ccccc4)C3=O)[C@H]3C(=O)N(Cc4ccccc4)C(=O)[C@@H]23)cc1,3.3%
8,Cn1cccc1C(=O)NC(=O)COC(=O)Cc1coc2ccc3ccccc3c12,-1.2%
9,COc1cccc(NC(=O)C(=O)c2cn(CC(=O)N3CCOCC3)c3ccccc23)c1,6%
10,Cc1cc(C(=O)OCC(=O)Nc2ccccc2Cl)c(C)o1,-6.7%
11,COc1ccc(NC(=O)c2oc3ccc(S(=O)(=O)N4CCOCC4)cc3c2C)cc1,-0.9%
12,CCOC(=O)C1CCN(C(=O)c2oc3ccc(S(=O)(=O)N4CCCCCC4)cc3c2C)CC1,-3.5%
13,COc1ccc(C(O)c2nc(-c3ccc(OC)nc3)cs2)cc1 (stereo not drawn),-1.3%
14,Cc1ccc(-c2noc(CCC(=O)Nc3ccccc3N3CCN(C)CC3)n2)cc1,6%
15,O=C(OC1CCCCC1=O)c1cccc(S(=O)(=O)NCc2ccccc2)c1 (stereo not drawn),7.3%
16,CSCCC(NS(=O)(=O)c1ccc(C)cc1)C(=O)NCCc1c[nH]c2ccccc12 (stereo not drawn),-6%
17,Cc1cccc(CS(=O)(=O)c2ncc(Cl)c(C(=O)Nc3ccc(F)cc3)n2)c1,57% (active)
18,O=[N+]([O-])c1ccccc1N/N=C1\CCc2ccccc21,2.8%
19,COc1ccc(C2NC(=O)C(=O)/C2=C(\O)c2ccc(Cl)cc2)cc1OC (stereo not drawn),0.4%
20,Cc1ccc(C(=O)CNc2ccc(F)cc2)cc1,46.4% (active)
21,O=C(Nc1ccc(S(=O)(=O)N2CCOCC2)cc1)C1CCN(S(=O)(=O)c2ccc(Cl)cc2)CC1,0.6%
22,CCCCS(=O)c1snnc1C (stereo not drawn),-4.7%
23,Cc1cccc(-n2c(O)c(C=Nc3ccccc3N)c(=O)[nH]c2=O)c1,108% (active)
24,COc1ccc(C[C@H]2CN3C(=NC[C@H]3C)N2CCNC(=O)CCC2CCCCC2)cc1,5.3%

row,SMILES,inhibition
1,CC(=O)N1Cc2ccccc2CC1C(=O)O (stereo not drawn),8%
2,CCCC1CCC(=NNC(=S)NCCc2ccccc2)CC1 (stereo not drawn),40% (active)
3,CCN(CC)CCn1c(/N=C/c2cc(Br)ccc2O)nc2ccccc21,0.9%
4,Nc1ccccc1SC(C[N+](=O)[O-])c1ccccc1 (stereo not drawn),43.8% (active)
5,COc1ccc(CCNC(=O)CSc2nc(-c3ccc(OC)c(OC)c3)ccc2C#N)cc1,7.6%
6,CC1=C/C(=N\OS(=O)(=O)c2ccccc2)C=CC1=O,62% (active)
7,CCCc1cc(=O)oc2c(C)c(OC(C)C(=O)NCC(O)c3ccccc3)ccc12 (stereo not drawn),2.9%
8,O=C(CNC(=O)c1cccnc1)N/N=C/c1cc(Br)c(O)c(Br)c1,1.1%
9,CCN(CC)CCn1c(N)c(S(=O)(=O)c2ccccc2)c2nc3ccccc3nc21,45.9% (active)
10,O=C(Cn1ncc2c3ccccc3n(Cc3ccccc3)c2c1=O)NCCCN1CCOCC1,8.7%
11,CC(C)c1nc2sc3c(c2c(=O)n1N)CC(C)(C)OC3,2.4%
12,Cc1cccc(C(=O)Nc2ccc(Oc3cnccn3)cc2)c1,1.5%
13,CC(NC(=S)NNS(=O)(=O)c1ccc(C(C)(C)C)cc1)c1ccccc1 (stereo not drawn),-0.6%
14,CCN1CCN(c2ccc(S(=O)(=O)N3CCCCC3)cc2NC(=O)c2cccc(NC(C)=O)c2)CC1,1.9%
15,O=C(c1ccccc1)C(Cn1cncn1)C(Sc1ccccc1)c1ccccc1 (stereo not drawn),5.2%
16,CCCCCCCCCCOC(=O)C[N+](C)(C)CC1CCCCC1O (stereo not drawn),57.1% (active)
17,COC(=O)c1cc(OC)c(OC)cc1NC(=O)C1CCCO1 (stereo not drawn),0.8%
18,C/C(=N\NC(=S)NCc1ccccc1)C1CCCCC1,21.2%
19,O=C(C1CC(=O)N(C2CCCC2)C1)N1CCN(c2cccc(C(F)(F)F)c2)CC1 (stereo not drawn),-1.4%
20,CC1(C(=O)NCCc2c[nH]c3ccccc23)C=CC2(CCCCC2)N1C(=O)c1ccccc1 (stereo not drawn),-1.9%
21,O=C(NCc1ccccc1)C1c2ccccc2OCC(=O)N1CCCN1CCOCC1 (stereo not drawn),3.7%
22,CCN(CC)CCCNC(=O)CCn1nc(-c2ccc(Cl)cc2)ccc1=O,2.5%
23,CCc1cc2c(=O)n(-c3ccccc3)c(SCC(=O)O)nc2s1,-2%
24,COc1cccc(CNC(=O)C2CCN(S(=O)(=O)c3cccc4cccnc34)CC2)c1,-1.1%

row,SMILES,inhibition
1,O=[N+]([O-])/C=C/c1ccc2c(ccn2Cc2ccccc2)c1,73.1% (active)
2,COCCNc1nc(-c2ccccc2)nc2c1oc1ccccc12,-2.7%
3,O=C(NN1CCOCC1)c1cccc(F)c1,0.7%
4,O=[N+]([O-])c1ccc(N=NNc2ccc([N+](=O)[O-])cc2)cc1,39.7% (active)
5,Cc1ccc(/C=N/NC(=O)CSc2nc3ccccc3o2)cc1,-6.5%
6,NC(=O)C1(Nc2ccc([N+](=O)[O-])cc2)CCCC1,1.8%
7,CCCC(=O)Nc1ncnc2c1ncn2[C@@H]1O[C@@H]2OP(=O)(O)OC[C@H]2[C@H]1OC(=O)CCC,-1%
8,Cc1cccc(N2C(=O)CC(SC(N)=Nc3ccccc3)C2=O)c1 (stereo not drawn),2.2%
9,CC(=O)Nc1cc(-c2ccc(N3CCN(C)CC3)cc2)cn2c(-c3ccc(F)cc3)cnc12,89.5% (active)
10,CC(=O)/C(=N\Nc1ccc(Cl)cc1Cl)Sc1cccc2cccnc12,46.4% (active)
11,NC(=O)c1ccc(N2CCCC2)nc1,1%
12,O=C1NCC(c2ccccc2)(c2ccccc2)C(=O)N1,3.6%
13,O=S(N1CCCCCC1)C12CC3CC(CC(C3)C1)C2 (stereo not drawn),-6.4%
14,CSCCC(NC(=O)COc1ccccc1)C(=O)OCC(=O)c1cc2ccccc2o1 (stereo not drawn),37.7% (active)
15,CC1Cn2c(nnc2-c2cccs2)S1 (stereo not drawn),-1.1%
16,Cc1cc(C(=O)NCCCc2ccccc2)no1,48.5% (active)
17,CC(=O)N1c2ccc(S(=O)(=O)N3CCCC(C(=O)Nc4cccc(F)c4)C3)cc2CC1C (stereo not drawn),-11.7%
18,OCC1OC(n2cnc3c(N4CCCC4)ncnc32)C(O)C1O (stereo not drawn),-4.2%
19,S=C(NCCC1=CCCCC1)Nc1ccccc1,-7%
20,CCOn1c(=O)c(=O)n(O)c2ccccc21,3.7%
21,COCCC(=O)N1CCC(Oc2ccc(C(=O)NCc3ccon3)cc2)CC1,6.3%
22,CC(=O)Oc1ccc(Cn2c(C)c(C(=O)NCc3ccc(C#N)cc3)sc2=O)cc1,3.1%
23,C=CCOc1ccc(Cl)cc1CNCCCN1CCOCC1,-3%
24,Cc1ccc(-c2nn(-c3ccc(F)cc3)cc2C(=O)NCC(c2cccs2)N2CCOCC2)cc1 (stereo not drawn),15.5%

row,SMILES,inhibition
1,O=C1CC(c2cccc(F)c2)C2=C(CCCC2=O)N1 (stereo not drawn),-9.4%
2,COc1ccccc1-c1cc(NC(C)=O)c2ncc(-c3ccc(F)cc3)n2c1,8.7%
3,Cc1ccc(CCNC(=O)C2CCN(S(=O)(=O)N3CCCC3)CC2)cc1,0.7%
4,O=C(NCCc1ccccc1)C1CCC(Cn2c(=O)c3ccccc3n(Cc3cccnc3)c2=O)CC1 (stereo not drawn),-5.3%
5,Cc1cccc(NC(=O)C2CCN(S(=O)(=O)c3cccc4cccnc34)CC2)c1,9.3%
6,CC(C)Cc1cc(C(=O)NCCc2ccccc2)no1,1.7%
7,CC(C)(C)C1CCC(=NNC(=O)c2ccc(Br)o2)CC1 (stereo not drawn),-5%
8,O=C(NCCCc1ccccc1)c1cc(COc2c(F)cccc2F)on1,7.9%
9,CCCCNC(=S)N/N=C1\CCCCc2ccccc21,37.6% (active)
10,CN(CCCC(=O)Nc1nccs1)S(=O)(=O)c1ccc(Cl)cc1,0.8%
11,Cc1ccc(NC(=O)CCC(=O)N/N=C/c2ccco2)c(C)c1,-4%
12,O=C(CSc1nc2cc3c(cc2c(=O)n1CCC1=CCCCC1)OCO3)NCc1ccco1,6.1%
13,O=[N+]([O-])c1c(NCCO)cc(Sc2nc3ccccc3s2)c2nonc12,94.3% (active)
14,Cc1ccc(-n2[nH]c(C)c(/C=N/N3C(=O)c4cccc5cccc(c45)C3=O)c2=O)cc1,48.5% (active)
15,CCO[C@H]1OC(C(=O)N2CCN(Cc3ccccc3)CC2)=C[C@@H](c2cn(C(C)=O)c3ccccc23)[C@@H]1CCCO,-0.6%
16,C/C(=N/NC(=O)CCc1ccccc1)c1ccco1,-3.6%
17,CN(CCc1ccccc1)C(=O)c1cccc(NC(=O)Cc2ccc([N+](=O)[O-])cc2)c1,-6.9%
18,Cc1nn(C(C)CC(=O)O)c(C)c1C (stereo not drawn),3.3%
19,Cc1ccc2c(c1)N(CC(=O)NCCc1ccc(Cl)cc1)C(=O)c1cccnc1O2,-3.1%
20,CC(CC(=O)Nc1ccc(F)cc1F)S(=O)(=O)c1ccc2c(c1)NC(=O)CO2 (stereo not drawn),6.2%
21,CSCCC(NC(=O)COc1ccccc1)C(=O)OCCOc1ccc(Br)cc1 (stereo not drawn),2.8%
